About 14,000 (4.5%) of roughly 310,000 compounds showed an effect of 50% or more. Effects have a minus sign here. Shown is part of a subset that was picked to be rich in strong results. Where a SMILES comes first, the peptide text is derived from it.
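Note: peak tail current of the secondary pulse compared with the same well before compound.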

The target of the assay is human ether-à-go-go-related gene (hERG) potassium channel (human, UniProt Q12809). Put plainly: primary screen, population patch clamp on CHO cells stably expressing hERG; higher = less effect of the substance.
human ether-à-go-go-related gene (hERG) potassium channel, sequence (Q12809 whole entry, looked up): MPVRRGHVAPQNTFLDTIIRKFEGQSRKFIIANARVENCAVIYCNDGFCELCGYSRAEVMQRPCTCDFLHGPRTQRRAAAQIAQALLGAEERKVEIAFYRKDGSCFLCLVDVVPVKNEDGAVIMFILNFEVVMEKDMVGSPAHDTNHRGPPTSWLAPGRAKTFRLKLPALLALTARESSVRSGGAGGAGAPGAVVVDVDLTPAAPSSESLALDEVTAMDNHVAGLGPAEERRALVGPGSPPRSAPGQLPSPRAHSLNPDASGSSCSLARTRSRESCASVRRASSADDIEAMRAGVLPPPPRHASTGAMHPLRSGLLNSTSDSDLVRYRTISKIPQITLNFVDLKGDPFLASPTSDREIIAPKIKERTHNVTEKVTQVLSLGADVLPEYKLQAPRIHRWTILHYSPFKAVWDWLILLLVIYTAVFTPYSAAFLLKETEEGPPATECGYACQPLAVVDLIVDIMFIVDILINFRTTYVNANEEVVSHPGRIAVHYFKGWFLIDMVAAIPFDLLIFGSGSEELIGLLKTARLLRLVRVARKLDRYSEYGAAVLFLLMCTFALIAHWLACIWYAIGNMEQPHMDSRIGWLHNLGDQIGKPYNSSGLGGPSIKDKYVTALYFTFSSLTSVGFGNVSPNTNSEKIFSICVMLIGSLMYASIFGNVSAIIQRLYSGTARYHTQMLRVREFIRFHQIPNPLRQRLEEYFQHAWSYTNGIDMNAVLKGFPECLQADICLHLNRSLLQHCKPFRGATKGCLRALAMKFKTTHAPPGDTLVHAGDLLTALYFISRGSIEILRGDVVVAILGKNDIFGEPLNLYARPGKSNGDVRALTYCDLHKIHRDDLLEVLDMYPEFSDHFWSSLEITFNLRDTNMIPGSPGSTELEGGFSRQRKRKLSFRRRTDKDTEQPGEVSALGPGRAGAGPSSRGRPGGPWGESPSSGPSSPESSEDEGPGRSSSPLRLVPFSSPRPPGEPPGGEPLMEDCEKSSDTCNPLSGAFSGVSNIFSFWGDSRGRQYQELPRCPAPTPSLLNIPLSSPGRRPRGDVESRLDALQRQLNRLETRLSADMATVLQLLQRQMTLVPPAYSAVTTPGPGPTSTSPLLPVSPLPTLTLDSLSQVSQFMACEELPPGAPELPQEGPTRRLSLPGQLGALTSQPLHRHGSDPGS
With `CC(=O)c1ccc([N+](=O)[O-])cc1`, the “hERG current change (%, negative = inhibition) at 10uM” value is listed as 15.7%. The result for `O=C(c1ccc(F)cc1)N1CCCC(C(=O)N2CCCCC2)C1` (stereo not drawn) reads 16.5%; that for `O=C(CSc1nncn1-c1ccccc1)Nc1c(F)cccc1F`, 3.19%. For the molecule `O=C1Nc2cc(C(=O)NCC3CCCO3)ccc2S/C1=C/c1ccccc1F` (stereo not drawn), the “hERG current change (%, negative = inhibition) at 10uM” value is reported as -4.84%. Consider `Cc1ccc(-c2csc3ncnc(N4CCN(C(=O)c5ccco5)CC4)c23)cc1`, for which the “hERG current change (%, negative = inhibition) at 10uM” value was -89.9%. For the molecule `O=C(c1ccc(F)cc1)c1cn(Cc2ccc(F)cc2)c2cc3c(cc2c1=O)OCCO3`, the “hERG current change (%, negative = inhibition) at 10uM” value was -71.1%. The result for `COc1cc2ccccc2cc1C(=O)N(CCN(C)C)c1nc2ccc(Br)cc2s1.Cl` reads 9.85%; that for `COc1ccc(N2CC(C(=O)Nc3nc4ccccc4s3)CC2=O)cc1` (stereo not drawn), -48.9%. Take `CCOC(=O)C1(CC2CC2)CCN(Cc2cn(C)c3ccccc23)CC1`: the “hERG current change (%, negative = inhibition) at 10uM” value worked out at -31%.

As for `Cc1ccc(C2=NN(CCC(=O)NCCCN3CCOCC3)C(=O)CC2)cc1`, the “hERG current change (%, negative = inhibition) at 10uM” value is reported as -52.3%. Under `Cc1ccc(N=Nc2c(O)[nH]c(=O)[nH]c2=O)c([N+](=O)[O-])c1` stands -5.68%. `Cc1ccc(S(=O)(=O)NC(=O)N(C)C2CCCCC2)cc1`: the “hERG current change (%, negative = inhibition) at 10uM” value stood at 9.07%.

As for `Cc1cccc(C(=O)Nc2cccc(C(=O)Nc3cc(C)ccn3)c2)c1`, the “hERG current change (%, negative = inhibition) at 10uM” value was 7.29%. The result for `COc1ccccc1-n1c(SCC(=O)NC2CCS(=O)(=O)C2)nc2cc([N+](=O)[O-])ccc21` (stereo not drawn) reads -16.2%; that for `CCOC(=O)c1cc2sc(C)cc2n1CC(=O)N1CCN(C(=O)c2ccco2)CC1`, -8.61%; that for `S=c1[nH]nc(-c2ccccc2)n1/N=C/c1cccc(Br)c1`, 21.4%. Regarding `CNC(=S)Nc1ccc([N+](=O)[O-])cc1`, the “hERG current change (%, negative = inhibition) at 10uM” value is given as 11.9%. The result for `O=C(O)COc1ccccc1/C=N/NC(=O)CN1CCN(Cc2ccc(Cl)cc2)CC1` reads 10.7%; that for `CC(CNC(=O)c1ccc(OC2CCN(Cc3ccccn3)CC2)cc1)Oc1cccnc1` (stereo not drawn), -21.9%. The result for `O=C(CSc1ccc(-c2cccnc2)nn1)N1CCCCCC1` reads 23.2%. Under `O=C(NC1CC2CCC(C1)N2Cc1ccccc1)c1ccccc1Cl` (stereo not drawn) stands -40.6%.

Turning to `Cc1ccc2nc3sc(C(=O)N4CCCc5ccccc54)c(N)c3cc2c1`, the “hERG current change (%, negative = inhibition) at 10uM” value is listed as 2.69%. Under `CC(=O)c1oc2ccccc2c1NC(=O)CN1CCCCC1.Cl` stands 7.19%. Turning to `COCc1c(C(=O)N2CCN(CCOc3ccccc3)CC2)oc2ccccc12`, the “hERG current change (%, negative = inhibition) at 10uM” value was -63.5%.

In the case of `CCOc1ccc(-c2nc(N)ncc2Oc2ccc(OC)cc2)c(O)c1`, the “hERG current change (%, negative = inhibition) at 10uM” value is -2.1%. The result for `CN(C)CCNC(=O)c1cccc(NS(=O)(=O)c2ccc(Cl)c(Cl)c2)c1` reads 0.919%. The result for `c1cc(C2CCN(Cc3nc(-c4ccc5c(c4)OCO5)no3)CC2)ccn1` reads -19.7%; that for `CCC(Sc1nc2cc(OC)c(OC)cc2c(=O)n1Cc1ccco1)C(=O)NCCOC` (stereo not drawn), -28.2%; that for `Cc1cc(OCCSc2nnc(-c3cccs3)n2C)ccc1Cl`, -22.5%. The result for `Clc1ccc2c(c1)C(c1ccccc1Cl)=NCc1nnc(Br)n1-2.c1ccccc1` reads -6.61%; that for `Cc1cc(C)nc(NC(N)=NC(C)c2ccccc2)n1` (stereo not drawn), -0.0621%; that for `Cn1c(=O)c(=O)n(C)c2cc(S(=O)(=O)CCC(=O)NCc3ccccc3)ccc21`, 20%.

For the molecule `Cc1cccc(CN2CCCC(C(=O)N3CCCCC3)C2)c1.O=C(O)C(=O)O` (stereo not drawn), the “hERG current change (%, negative = inhibition) at 10uM” value is 15.5%. In the case of `O=C(Nc1ccc2c(c1)OCCO2)c1cc(-c2ccccc2)nc2ccccc12`, the “hERG current change (%, negative = inhibition) at 10uM” value is reported as 9.23%. On to `COc1ccc(CCNC(=O)c2cc3sccc3n2C)cc1OC`, for which the “hERG current change (%, negative = inhibition) at 10uM” value is recorded as -6.67%. Consider `CCn1c(N2CCN(CC(=O)Nc3cccc(C)c3C)CC2)nc2ccccc21`, for which the “hERG current change (%, negative = inhibition) at 10uM” value is -63.6%. For the molecule `COc1ccc(C(=O)c2ccsc2N)cc1`, the “hERG current change (%, negative = inhibition) at 10uM” value stood at 3.5%. As for `O=C(Cn1cnc2ccccc2c1=O)NCCC(=O)N1CCN(c2ccccc2)CC1`, the “hERG current change (%, negative = inhibition) at 10uM” value is given as -7.6%. As for `COc1ccc(-c2c/c(=N\c3nc(-c4ccccc4)c(C)s3)c3ccccc3o2)cc1O`, the “hERG current change (%, negative = inhibition) at 10uM” value is reported as 4.17%. `COc1ccc2c(C)c(CC(=O)N3CCN(C(=O)C4COc5ccccc5O4)CC3)c(=O)oc2c1C` (stereo not drawn): the “hERG current change (%, negative = inhibition) at 10uM” value was -53.7%. Under `CCc1ccc(C2=NN(CCC(=O)N3CCC4(CC3)OCCO4)C(=O)CC2)cc1` stands -10.3%; under `CSc1nc2ccc(NC(=O)C3CCCO3)cc2s1` (stereo not drawn), -0.62%; under `Cn1c(Cc2cccs2)nnc1SC/C=C/c1ccccc1`, -0.882%. Take `Cc1nc2sc(C(c3ccc(F)cc3)N3CCOCC3)c(O)n2n1` (stereo not drawn): the “hERG current change (%, negative = inhibition) at 10uM” value is 9.62%. Take `CCc1ccc(C(=O)N/N=C(\C)c2ccncc2)s1`: the “hERG current change (%, negative = inhibition) at 10uM” value came out at -11.1%. Consider `Cc1ccc(CN2C(=O)CCC2C(=O)NCCc2ccccc2)cc1` (stereo not drawn), for which the “hERG current change (%, negative = inhibition) at 10uM” value is given as 7.99%.

With `CCOCCCNC(=S)N(Cc1ccccc1)Cc1nc2ccccc2c(=O)[nH]1`, the “hERG current change (%, negative = inhibition) at 10uM” value came out at -22.3%.

On to `Cn1c(=O)[nH]c2nnc(-c3ccc(Cl)c(Cl)c3)nc2c1=O`, for which the “hERG current change (%, negative = inhibition) at 10uM” value is listed as 8.52%.

Consider `O=C(Cc1ccc([N+](=O)[O-])cc1)N1CCCCCC1`, for which the “hERG current change (%, negative = inhibition) at 10uM” value is listed as -21.9%. For `O=C(NCCCN1CCOCC1)C1CC(=O)N(c2ccccc2)C1` (stereo not drawn), the “hERG current change (%, negative = inhibition) at 10uM” value is on record as 12.1%. Under `Cc1cc(C)nc(-n2cc(C(=O)c3cc(F)ccc3O)cn2)n1` stands 9.85%; under `COc1cc(/C=C/C(=O)OCC(=O)Nc2cc(C(F)(F)F)ccc2N2CCOCC2)ccc1O`, -0.592%. For `O=C(CN1CCC(n2cnc3cc(F)ccc32)CC1)Nc1ccccc1Br`, the “hERG current change (%, negative = inhibition) at 10uM” value is recorded as -87.8%. The result for `COCC(=O)Nc1ccc(C)c(Cl)c1` reads 14.4%. Under `O=Cc1cn(CC(O)CN2CCCCC2)c2ccccc12` (stereo not drawn) stands 27.3%; under `COc1cccc(N2CC(C(=O)Oc3ccc4ccccc4c3)CC2=O)c1` (stereo not drawn), -7.91%. The result for `COc1cc(-c2nc3cccc(C)n3c2NCC2CCCO2)ccc1O` (stereo not drawn) reads -51.4%; that for `CC(C)Oc1cccc(C(=O)C2CCCN(C(=O)c3ccc4c(c3)OCO4)C2)c1` (stereo not drawn), -26.9%. Take `Cl.c1ccc(Nc2nc(NCC3CCCO3)c3ccccc3n2)cc1` (stereo not drawn): the “hERG current change (%, negative = inhibition) at 10uM” value is -31.2%. Consider `CCc1nc(SCc2ccccc2C)n[nH]1`, for which the “hERG current change (%, negative = inhibition) at 10uM” value is recorded as 26.9%. Under `CCCCOCCCNC(=O)N[C@@H](CCSC)C(=O)OC` stands 16.3%; under `CCn1c(NCc2cccs2)nc2ccccc21`, -12.2%; under `CCCOc1ccc(OCCSc2ncccn2)cc1`, -2.55%. As to `O=C(Nc1ccccc1)/C(=C\c1ccco1)NC(=O)c1ccco1`, the “hERG current change (%, negative = inhibition) at 10uM” value is listed as -6.57%. The result for `Cc1ccc(S(=O)(=O)N(C)CC(=O)Nc2ccccc2)cc1` reads -20%; that for `Cc1ccc(CCN2CC(C(=O)N3CCN(c4ccc(F)cc4)CC3)CC2=O)cc1` (stereo not drawn), -57.4%; that for `COc1ccc(CNC(c2ccccc2)c2ccc(Cl)cc2)cc1` (stereo not drawn), 6.38%. The result for `COc1ccc(N2C(=NC(=O)C3CCCO3)SC3CS(=O)(=O)CC32)cc1` (stereo not drawn) reads 5.78%. Consider `O=C(COc1ccc(S(=O)(=O)NC2CCCCC2)cc1)NCc1cccnc1`, for which the “hERG current change (%, negative = inhibition) at 10uM” value was found to be 2.91%. Under `CCCCn1c(-c2ccco2)n[nH]c1=S` stands 16.9%. On to `O=C(COC(=O)/C=C/c1ccc(S(=O)(=O)N2CCOCC2)cc1)NC1CCCCCCC1`, for which the “hERG current change (%, negative = inhibition) at 10uM” value is recorded as 32.2%.

In the case of `CC1C(=O)N2CCCc3cc(NC(=O)COc4ccc(Cl)cc4)cc1c32` (stereo not drawn), the “hERG current change (%, negative = inhibition) at 10uM” value is -40.2%.

Take `O=C(NC(=S)NCC1CCCO1)c1ccccc1Br` (stereo not drawn): the “hERG current change (%, negative = inhibition) at 10uM” value is reported as 4.66%. The result for `CC(=O)NC(Cc1ccccc1)C(=O)NC(Cc1ccccc1)C(=O)O` (stereo not drawn) (Ac-Phe-Phe-OH; configuration not given here) reads 10.4%; that for `CSc1nc(NCC(C)O)c2c3c(sc2n1)CN(C)CC3` (stereo not drawn), -42%; that for `CC(C)n1c(N2CCN(CC(=O)Nc3ccc4c(c3)OCCO4)CC2)nc2ccccc21`, -65.4%.

With `O=C(NCCNc1ccc([N+](=O)[O-])cc1)c1ccc(Cl)cc1`, the “hERG current change (%, negative = inhibition) at 10uM” value is -52.8%. Regarding `COc1cc(CN2CCCCCC2)cc(OC)c1OC.O=C(O)C(=O)O`, the “hERG current change (%, negative = inhibition) at 10uM” value is recorded as 13.8%. Under `Cc1c(C(=O)N(C)Cc2ccc(OC(F)F)cc2)oc2ccccc12` stands -69.9%; under `Cc1nc2cc(NC(=O)NCc3ccco3)ccc2o1`, 9.7%. For `Cc1cccc(C)c1NC(=O)CNC(=O)C(NC(=O)c1ccc(C(C)(C)C)cc1)C(C)C` (stereo not drawn), the “hERG current change (%, negative = inhibition) at 10uM” value is 14.4%. For the molecule `COc1ccccc1CNC(=O)c1ccc(OC(C)C)cc1`, the “hERG current change (%, negative = inhibition) at 10uM” value was 17.6%. In the case of `Cc1cc(N2CCN(c3nc4ccccc4s3)CC2)n2ncnc2n1`, the “hERG current change (%, negative = inhibition) at 10uM” value was -77.6%. Under `Cc1cccc(C(C(=O)NC2CCCCC2)N(C(=O)c2csnn2)C2CC2)c1` (stereo not drawn) stands 7.99%; under `O=C(Nc1ccc(F)cc1F)N1CCCN(c2ccc([N+](=O)[O-])cn2)CC1`, -50.2%; under `O=C(c1ccc(NC2=NC3CS(=O)(=O)CC3S2)cc1)N1CCN(c2ccc([N+](=O)[O-])cc2)CC1` (stereo not drawn), -4.75%. The result for `Cc1sc2nc(-c3ccc(Br)cc3)oc(=O)c2c1C` reads 13.3%; that for `COc1cccc(NC(=O)CSc2ccc3nnc(-c4ccccn4)n3n2)c1`, -47.3%. On to `CN1C(=O)C(C)(C)c2cc(S(=O)(=O)N3CCCC(C(=O)Nc4ccc(Cl)cc4)C3)ccc21` (stereo not drawn), for which the “hERG current change (%, negative = inhibition) at 10uM” value was -9.27%. Under `O=S(=O)(c1cccc(-c2nc3ccccc3s2)c1)N1CCOCC1` stands -7.39%.

These data come from publication PMC4336329 (PLoS ONE, 2015).
